Legend:
Assay type in all cases: functional
[1] = system: Plasmodium falciparum; assay: GSK_TCMDC: Inhibition of Plasmodium falciparum 3D7 in whole red blood cells, using parasite LDH activity as an index of growth. Test compounds present at 2uM
[2] = system: Plasmodium falciparum; assay: GSK_TCMDC: Inhibition of Plasmodium falciparum Dd2 in whole red blood cells, using parasite LDH activity as an index of growth. Test compounds present at 2uM
[3] = system: HepG2; assay: GSK_TCMDC: Percent inhibition of human HepG2 cell line. Test compounds present at 10uM.

| Compound | Inhibition [1] [%] | Inhibition [2] [%] | Inhibition [3] [%] |
| --- | --- | --- | --- |
| CC(CN(C)C)C(=O)Nc1ccc(-c2cccc(-c3nc4ccccc4[nH]3)c2)cc1 (centres undefined) | 99 | 57 | 68 |
| CC(C)[C@H](NC(=O)c1ccc(O)c(-c2cccc(C(F)(F)F)c2)c1)C(=O)NCCN1CCCCC1 | 99 | 29 | 3 |
| Cc1nc(-c2ccc(-c3ccc(NC(=O)c4coc5ccc(N6CC(C)N(C)C(C)C6)cc45)cc3)c(C)c2)no1.Cl (centres undefined) | 96 | 46 | 21 |
| CN1CCCC(CN2CCN(Cc3cccc(-c4csc(-c5nc6ccccc6[nH]5)c4)c3)CC2)C1.O=C(O)C(F)(F)F (centres undefined) | 100 | 100 | 65 |
| O=C(/C=C/c1ccc(Cl)c(Cl)c1)NC1CCC(CN2CCC(c3coc4ccccc34)CC2)CC1 (centres undefined) | 100 | 41 | 40 |
| Cc1ccc(O)cc1Nc1ccnc2ccc(C(C)(C)C)cc12 | 100 | 100 | 6 |
| COc1ccc(Nc2ncc(OC)c(Nc3ccccc3C(N)=O)n2)cc1N1CCN(C)CC1.O=CO | 100 | 96 | 63 |
| CC(=O)Nc1ccc(CNC2Cc3ccc(-c4ccc(Cl)c(Cl)c4)cc3C2)cc1 (centres undefined) | 89 | 7 | 49 |
| C/C(=C\C(=O)NC1CC1)c1ccccc1OCc1ccccc1 | 90 | 1 | 3 |
| COc1ccc2nccc([C@@H](O)CN3CCC(NC(=O)C(c4cc5ccccc5o4)N4CCN(Cc5ccccc5)CC4)CC3)c2c1 (some centres undefined) | 91 | 75 | 30 |
| CN(C)CCOc1cc(NC(=O)Nc2cccc3c(-c4ccncc4)cccc23)ccc1I.Cl | 100 | 28 | 20 |
| O=C(NC1CCN(Cc2ccccc2)CC1)c1cc(-c2ccncc2)c(-c2ccc(Cl)c(O)c2)o1.O=C(O)C(F)(F)F | 100 | 86 | 9 |
| COCCNCc1cccc(-c2cccc(CNC3CCN(Cc4ccccc4)CC3)c2)c1.O=C(O)C(F)(F)F | 100 | 99 | 28 |
| Cl.O=C(Nc1cccc(-c2nn3ncccc3c2-c2ccnc(Nc3cccnc3)n2)c1)c1c(F)cccc1F | 96 | 70 | 5 |
| CCc1ccc(CN2CCC(CN(c3ccc(N4CCOCC4)c(F)c3)S(=O)(=O)c3ccc(C(C)(C)CC)cc3)CC2)cc1.Cl | 93 | 94 | 26 |
| CC(=O)/N=C1\N=C(NC(C)=O)NC(C)(C)N1OCCCOc1ccc(Cl)c(Cl)c1 | 96 | 94 | 65 |
| COc1ccc2nccc([C@@H](O)CN3CCC(NC(=O)c4ccc(-c5ccccc5)s4)CC3)c2c1 | 100 | 81 | 10 |
| O=S(=O)(ON=C1CCc2ccccc21)c1ccc(Cl)cc1 | 100 | 79 | 0 |
| CCCc1c(C(=O)OCC)c2cc(O)ccc2n1-c1ccc(OC)cc1 | 100 | 99 | 0 |
| Cc1cc(NC2CCCC2)nc(Nc2ccc(F)cc2)n1 | 100 | 74 | 22 |
| COc1cc(N(Cc2ccccc2C)S(=O)(=O)Cc2ccccc2[N+](=O)[O-])c(OC)cc1Cl | 94 | 44 | 16 |
| COc1ccc2nccc([C@@H](O)CN3CCC(NCc4nc5c([N+](=O)[O-])cccc5[nH]4)CC3)c2c1.O=C(O)C(=O)O | 100 | 84 | 13 |
| COc1ccccc1-n1c(SCC(=O)Nc2ccccc2F)nc2cccnc21 | 96 | 88 | 0 |

Source: ChEMBL document CHEMBL1157539, “Thousands of chemical starting points for antimalarial lead identification” (Nature, 2010)
